Cy5 interf NS3h – enhances or quenches Cy5 fluorescence in NS3h assay; Cy5-dT15 DNA with NS3h, fluorescence interference; actives lie on both sides; signal over control mean, under 1 quenches; fluorescence interference ratio at 100 µM; actives 6% (n = 16,000); AID 720488;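 active means compound fluorescence over control fluorescence at most 0.8, a quencher, or at least a set upper limit, an enhancer; inactive means ratio between 0.8 and the set upper limit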
NS3h inh CB – hepatitis C NS3 helicase inhibition, primary screen | inhibition, % at 100 µM | NS3h Cy5-dT15 DNA binding, fluorescence polarization | AID 687043 | actives 1.6% (n = 16,000);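 active means inhibition above the average over every tested compound plus 3 SD, cut at about 40% in these data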
NS3h confirm – confirmation of hepatitis C virus NS3 helicase inhibitors; shares compounds with NS3h inh CB; NS3h binding to Cy5-dT15 DNA, fluorescence polarization; inhibition, % at 100 µM; actives 20% (n = 240); AID 720485;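 active means percent inhibition of 50% or more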
SSB-DNA FP CB – E. coli SSB-DNA binding inhibition, NS3h counter-screen | shares compounds with NS3h inh CB | E. coli SSB binding Cy5-dT15, fluorescence polarization | inhibition, % at 100 µM | actives 40% (n = 240) | AID 720486;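 active means inhibition of at least 50%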;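 further: displacers lower Cy5 polarization so higher inhibition means more SSB displaced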
Target sequence (P0AGE0 whole entry, looked up): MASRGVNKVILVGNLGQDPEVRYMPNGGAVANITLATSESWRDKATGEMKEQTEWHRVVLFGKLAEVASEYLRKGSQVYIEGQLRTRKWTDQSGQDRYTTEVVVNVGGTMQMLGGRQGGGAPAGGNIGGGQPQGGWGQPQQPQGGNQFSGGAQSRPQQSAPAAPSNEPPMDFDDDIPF
Cy5 SSB interf – enhances or quenches Cy5-DNA fluorescence with E. coli SSB | fluorescence interference ratio at 100 µM | AID 720487 | shares compounds with NS3h inh CB | Cy5-dT15/E. coli SSB fluorescence interference; actives lie on both sides | actives 8% (n = 240);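 active means fluorescence interference ratio at or above 1.2, signal boosting, or at or below 0.8, signal quenching; inactive means ratio between 0.8 and 1.2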
Cy5 fluor confirm – confirmation counter-screen for HCV NS3 helicase inhibitors: fluorescence interference. AID 720489. shares compounds with NS3h inh CB. Cy5-dT15 DNA/NS3h fluorescence interference counterscreen. fluorescence interference ratio at 100 µM, hits read low. actives 44% (n = 240);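 active means fluorescence interference ratio at or below 0.8 quencher or at or above a set limitenhancer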
Of the large screens only hits and unclear results are named; the others gave an inactive call (follow-up assays come after a bar, where shown). Hits are enriched below; roughly 6.9% of the tested compounds scored in any of these assays.

O=C1NC(=O)N(c2ccc(Cl)cc2)C(=O)/C1=C\c1cccc(O)c1	none
CC1=C(C(=O)Nc2ccccc2Cl)C(c2ccc(Br)cc2)NC(=S)N1 (stereo not given)	none
O=C(NC(=S)N1CCCCCC1)c1cccnc1	none
O=C(NC(=S)N1CCOCC1)c1ccccc1	Cy5 interf NS3h 0.4, NS3h inh CB 110 | NS3h confirm inactive | SSB-DNA FP CB inactive | Cy5 SSB interf inactive | Cy5 fluor confirm inactive
CN(C)c1ccc(C(=O)Nc2ccc(S(N)(=O)=O)cc2)cc1	NS3h inh CB 78.2 | NS3h confirm 57.3 | SSB-DNA FP CB inactive | Cy5 SSB interf inactive | Cy5 fluor confirm 0.784
O=C(Nc1ccc(Cl)c(C(F)(F)F)c1)c1ccccc1I	none
O=[N+]([O-])c1ccc(N2CCOCC2)cc1[N+](=O)[O-]	none
Cc1ccc(C(=O)O/N=C(/N)c2ccccn2)cc1[N+](=O)[O-]	none
COC(=O)c1ccc(C(=O)Nc2cc(Cl)ccc2Cl)cc1NC(=O)COc1ccc(F)cc1	none
COc1cc(C=C2C(=O)NC(=O)NC2=O)cc([N+](=O)[O-])c1O	NS3h inh CB 48 | NS3h confirm inactive | SSB-DNA FP CB 60 | Cy5 SSB interf inactive | Cy5 fluor confirm inactive
CC1=C/C(=N/N=C2\NC(=O)C(CC(=O)Nc3ccc(C(=O)O)cc3)S2)CC(C)(C)C1 (stereo not given)	NS3h inh CB 89 | NS3h confirm 62 | SSB-DNA FP CB 95 | Cy5 SSB interf inactive | Cy5 fluor confirm 0.75
O=C(Nc1ccc(Cl)cc1)c1cc2ccccc2cc1O	none
O=C1NC(=O)C(=Cc2cc(Br)ccc2OCc2cccc3ccccc23)C(=O)N1	NS3h inh CB 48 | NS3h confirm inactive | SSB-DNA FP CB 72 | Cy5 SSB interf inactive | Cy5 fluor confirm inactive
COc1cc(C=C2C(=O)NC(=S)NC2=O)cc(Br)c1O	none
CN(C)c1ccc(NC(=O)c2ccc(Cl)cc2)cc1	none
O=C1NC(=S)S/C1=C\c1ccc(C(=O)O)cc1	none
Cc1ccc(N2C(=O)C=CC2=O)c(Br)c1	NS3h inh CB 76.5 | NS3h confirm 61.6 | SSB-DNA FP CB inactive | Cy5 SSB interf inactive | Cy5 fluor confirm inactive
COCCN1C(=O)/C(=C\c2ccc(-c3cccc([N+](=O)[O-])c3)o2)SC1=S	none
CCOc1ccc(NC(=O)c2cncc(Br)c2)cc1	none
COc1ccc(OC)c(N(CC(=O)Nc2ccc(Oc3ccccc3)cc2)S(C)(=O)=O)c1	none
CCOC(=O)c1sc(NC(=O)CCCOc2ccc(Cl)cc2Cl)nc1C	none | NS3h confirm inactive | SSB-DNA FP CB inactive | Cy5 SSB interf inactive | Cy5 fluor confirm 0.75
O=C1NC(=O)N(c2ccc(Cl)cc2)C(=O)/C1=C/c1ccc(O)c(Cl)c1	NS3h inh CB 74.5 | NS3h confirm inactive | SSB-DNA FP CB inactive | Cy5 SSB interf inactive | Cy5 fluor confirm inactive
COC(=O)c1cc2nc(-c3ccc(Br)cc3)cc(C(F)(F)F)n2n1	none
O=C1N=c2ccc(Br)cc2=C1c1sc(=S)n(C(Cc2ccccc2)C(=O)O)c1O (stereo not given)	Cy5 interf NS3h 0.76, NS3h inh CB 76 | NS3h confirm inactive | SSB-DNA FP CB 66 | Cy5 SSB interf 0.75 | Cy5 fluor confirm inactive
O=C(Nc1ccc(F)cc1)c1ccc(-c2ccccc2)cc1	none
CC1=C(C(=O)Nc2ccc(C)cc2)C(c2ccccc2Br)NC(=O)N1 (stereo not given)	none
CC(C)(C)CC(C)(C)NC(=O)CSc1nc2ccccc2o1	none
Cc1nc2sc3c(c2c(=O)n1-n1cccc1)CCCC3	none
CCCC(=O)C1=C(O)C(C(=O)OC)C(C)(C)CC1=Nc1nc2ccccc2[nH]1 (stereo not given)	none
Cc1cccc(N2C(=O)NC(=O)/C(=C\c3cc(Br)c(O)c([N+](=O)[O-])c3)C2=O)c1	none | NS3h confirm inactive | SSB-DNA FP CB 62.4 | Cy5 SSB interf inactive | Cy5 fluor confirm 0.75
COc1cc(NC(=O)COc2cccc3ccccc23)cc(OC)c1	none
Cc1ccc(NC(=O)C(=O)NCCC(C)C)c(C)c1	none
CN1C(=O)C(=Cc2ccc(-c3ccc(Cl)c(C(=O)O)c3)o2)C(=O)N(C)C1=O	none
Cc1ccc(-c2nnc(SCC(=O)Nc3ccc(F)cc3)o2)cc1	NS3h inh CB 62 | NS3h confirm inactive | SSB-DNA FP CB inactive | Cy5 SSB interf inactive | Cy5 fluor confirm inactive
Cc1ccc2nsnc2c1NC(=O)COc1ccccc1[N+](=O)[O-]	none
CCOC(=O)c1c(-c2ccc(Cl)cc2)csc1NC(=O)c1ccccc1OC	none
Cc1ccc(NC(=O)Cc2nnc(NC(=O)Nc3ccccc3)s2)cc1	none
Cc1ccc(-n2nc(C)c(-c3cccc([N+](=O)[O-])c3)c2C)cc1C	none
O=C(O)CN1C(=O)/C(=C/c2ccc(OC(=O)c3ccccc3I)cc2)SC1=S	NS3h inh CB 62 | NS3h confirm inactive | SSB-DNA FP CB inactive | Cy5 SSB interf inactive | Cy5 fluor confirm 0.76
O=C(c1cccc(Br)c1)N1N=C(c2ccc(F)cc2)CC1(O)C(F)(F)F (stereo not given)	none
CC1CCN(S(=O)(=O)c2ccc(NC(=O)c3ccc([N+](=O)[O-])cc3)cc2)CC1	none
CCOC(=O)c1c(-c2ccccc2)oc2cc(Br)c(OC(C)C(=O)OC)cc12 (stereo not given)	none
CCC(=O)Nc1nc(C)c(-c2csc(Nc3cc(C)ccn3)n2)s1	none
CCOc1cc(/C=C2\SC(=S)N(C(C)C)C2=O)ccc1O	none
CC(=O)Nc1ccc(NC2=C(Cl)C(=O)c3c(Cl)c(Cl)c(Cl)c(Cl)c32)cc1	none
CCOc1ccc(N2C(=O)C=CC2=O)c([N+](=O)[O-])c1	NS3h inh CB 63.8 | NS3h confirm inactive | SSB-DNA FP CB inactive | Cy5 SSB interf inactive | Cy5 fluor confirm inactive
Cc1ccccc1NC(=O)CSc1ccccc1	none
O=C(c1ccco1)N1CCN(C(c2ccccc2)c2ccccc2)CC1	none
CCOC(=O)c1cnc2cc(-c3cccc(F)c3)[nH]n2c1=O	none
C/C(=C1/SC(=S)NC1=O)c1ccc(C)cc1	none
CCOC(=O)c1ccc(N2NC(=O)/C(=C/c3cccc(OC)c3O)C2=O)cc1	none
CN1C=C(C(F)(F)F)C=C/C1=C(/C#N)c1nc2ccccc2s1	none | NS3h confirm inactive | SSB-DNA FP CB inactive | Cy5 SSB interf inactive | Cy5 fluor confirm 0.71
CN(C)c1ccc(NS(=O)(=O)c2ccc(N3C(=O)CCC3=O)cc2)cc1	NS3h inh CB 50 | NS3h confirm inactive | SSB-DNA FP CB 61 | Cy5 SSB interf inactive | Cy5 fluor confirm inactive
COc1ccc(C)cc1NC(=O)c1ccc(OC)c([N+](=O)[O-])c1	none
O=C1C=CC(=O)N1c1ccccc1N1C(=O)C=CC1=O	NS3h inh CB 80.8 | NS3h confirm 62.6 | SSB-DNA FP CB inactive | Cy5 SSB interf inactive | Cy5 fluor confirm inactive
O=C(NC(=S)Nc1nc(-c2ccccc2)cs1)c1ccc(Cl)cc1	none
COc1ccc(C2C(=C(O)c3ccc(Cl)cc3)C(=O)C(=O)N2C)cc1OC (stereo not given)	none

Screens (PubChem BioAssay)
